Shown is part of a subset that was picked to be rich in hits.
ST2 IL33 inh – inhibitors of human ST2 (IL1RL1) binding to IL-33, primary screen, biochemical, AlphaLISA; AlphaLISA ST2-Fc/biotin-IL-33 interaction, 1 h; inhibition, % for hits at 17 µM; 2.3% of 78,000 active; AID 1259354, 2018; in the data active = inhibition above about 30%
Hits are given with their value; n = inactive; ! = not confirmed by another sample.

SMILES	ST2 IL33 inh
CCOc1ccc(-n2c(C)nc3c(cnn3-c3ccc(F)cc3)c2=O)cc1	n
CN(C)c1ccc(Nc2cccc3nccnc23)cc1	84.0%
COc1ccc(C(=O)Nc2ccc(N3CCCC3)cc2)cc1	59.0%
CC1CCN(Cc2cc([N+](=O)[O-])c(O)c3ncccc23)CC1	n
COc1ccc(Cl)cc1C(=O)Nc1ccc(Nc2nc(C)cc(N(C)C)n2)cc1	33%
c1ccc(CN2CC[C@H](c3nnc(-c4cccnc4)o3)C2)nc1	n
CC(C)(C)C(=O)Nc1nc(-c2ccc(Br)cc2)cs1	n
O=[N+]([O-])c1ccccc1CN1CCN(Cc2ccccn2)CC1	n
CC(=O)NC(=Nc1nc(C)c2cc(C)ccc2n1)NC(C)=O	n
Cc1ccc(/C=C(/C#N)c2nc(-c3ccc(Br)cc3)cs2)o1	52%
Cc1c(N=Cc2cc([N+](=O)[O-])c(Cl)cc2Cl)c(=O)n(-c2ccccc2)n1C	n
c1cc(Nc2cccc3nccnc23)c2nccnc2c1	40.0%
OCC#Cc1ccc(CN2CCC3(CCOCC3)CC2)cc1	n
O=C(Nc1ccccc1)c1cc2n(n1)CCN(C(=O)Cc1ccccc1O)C2	n
O=C(O)/C=C1\NC(=O)c2ccccc21	n
COc1ccc(C2SCCN2S(=O)(=O)c2ccc(Br)cc2)cc1[N+](=O)[O-] (centres undefined)	n
Cc1cccn2c(=O)c(C=NCc3ccco3)c(Nc3ccc(Cl)cc3)nc12	34.0%
COc1ccc(C(=O)Nc2ccc(N3CCCC3)cc2)cc1OC	35.0%
O=C(CN1C(=O)/C(=C\c2ccc(Cl)cc2)Sc2ccccc21)N1CCOCC1	n
CCCCN(CCCC)S(=O)(=O)c1cccc2nonc12	31%
O=C(CS(=O)(=O)c1cn(Cc2ccc(Cl)cc2)c2ccccc12)N1CCCCCC1	n
O=C(O)CCCC[C@@H]1CCSS1	n
O=C1CNc2ccc(C(=O)N3C[C@@H]4C5CCC(CC5)[C@@H]4C3)cc2N1	n
Cc1ccc(-n2c(SCC(=O)Nc3cc(C)ccc3C)nc3c(c2=O)SCC3)cc1	n
CCCCNC(=O)c1sc2ccccc2c1Cl	n
SMILES	ST2 IL33 inh
Cc1cc(N(C)C)nc(Nc2ccc(NC(=O)c3c(F)cccc3F)cc2)n1	n
COc1ccc(Cc2c(O)nc3n(c2=O)CCCS3)cc1	n
COc1ccc(C(=O)Nc2ccc(Nc3nc(C)cc(Nc4ccc(C)cc4)n3)cc2)cc1OC	n
O=c1oc2ccc(Br)cc2cc1-c1nc(-c2cccs2)cs1	30.0%
C=CC(C)(O)CC[C@H]1C(=C)CCC2[C@](C)(C(=O)O)CCC[C@@]21C (some centres undefined)	n
Cc1ccc(F)c(-c2ncccc2NC(=O)C(C)C)c1	n
O=[N+]([O-])c1ccc(N2CCN(Cc3ccccc3)CC2)c(S(=O)(=O)N2CCOCC2)c1	n
O=C(c1ccc(F)cc1)N1C[C@@H]2OCC(=O)N(Cc3ccncc3)[C@@H]2C1	n
Cc1ccc2nc(-c3cccc(N=Cc4cccc([N+](=O)[O-])c4O)c3)oc2c1	n
CC(Sc1nc2c(c(=O)n1-c1ccc(F)cc1)SCC2)c1ccccc1 (centres undefined)	n
CCC(C)NC(=O)CSc1cc(=O)n(C)c2cc(Cl)ccc12 (centres undefined)	n
O=C(CCc1nc(-c2ccccc2F)no1)NC1CCCc2ccccc21 (centres undefined)	n
CCOc1ccc(N2COc3ccc(OCC)cc3C2)cc1	n
CCOc1ccc(C2CC(c3ccc(Cl)cc3)n3nc(N)nc3N2)cc1 (centres undefined)	n
Cc1ccccc1NCN1C(=O)c2cccc([N+](=O)[O-])c2C1=O	n
COc1ccc(-c2oc3ncn(Cc4ccccc4)c(=N)c3c2-c2ccc(OC)cc2)cc1	39%
N=c1c2c3c(sc2ncn1Cc1ccccc1)CCCC3	n
Cc1ccc(Cl)cc1NC(=O)c1ccc([N+](=O)[O-])c(C)c1	n
Cc1cc(Sc2nnnn2-c2ccccc2)nc2ccccc12	n
CC1=C(C(N)=O)C(c2ccc(O)cc2)n2nc(SCc3ccccc3)nc2N1 (centres undefined)	n
CCOc1ccc(C2CC(=O)N3CN(c4ccc(OC)cc4OC)CSC3=C2C#N)cc1 (centres undefined)	n
Cc1ccc(-n2nc3c(c2NC(=O)c2ccc(Br)cc2)CSC3)cc1	n
CN(Cc1ccccc1)Cc1nc2c(c(=O)n(C)c(=O)n2C)n1Cc1ccc(Cl)cc1Cl	n
CC1CC(=O)N(Cc2ccc(F)cc2)c2ccccc2S1 (centres undefined)	n
COc1ccc(CNC(=O)[C@H]2O[C@H](CCN3CCN(c4ccccc4)CC3)CC[C@@H]2O)cc1	n
SMILES	ST2 IL33 inh
O=[N+]([O-])c1ccccc1CN1CCN(c2ccccn2)CC1	n
Cc1[nH]nc(SCC(=O)Nc2cc(C)n(Cc3ccc(Cl)cc3)n2)c1[N+](=O)[O-]	n
O=C(O)CCCN1C(=O)c2ccc(F)cc2C1=O	n
Cc1ccc(CNC(=O)N2CCCCC2CCN2CCOCC2)cc1 (centres undefined)	n
CCOC(=O)Oc1ccc2c(c1)oc(=O)c1ccccc12	n
NC(=O)CSc1nc2c(sc3ccccc32)c(=O)n1CCCN1CCCC1	n
Cc1cc(C2CCC2)nc(N[C@@H]2C[C@@H](CO)N(C)C2)n1	n

Bioassay records as filed in PubChem.
